Compound activity: PubChem BioAssay, The Scripps Research Institute Molecular Screening Center
OPRM1-OPRD1 inv: inverse agonists of human mu-delta opioid receptor heterodimerization; P35372+P41143; cell-based MOR-DOR heterodimer luminescence, inverse agonism; inhibition, % at 9.3 µM; hit rate 0.21% among 340,000; in the data active means inhibition above about 22%, passing the limit was not always enough;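 further: 0% = cells with DMSO and 100% = wells without cells with DMSO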
OPRM1-OPRD1 ag: agonists of human mu-delta opioid receptor heterodimerization; activation, % at 9.3 µM; cells, OPRM1-OPRD1 heterodimerization, luminescence; AID 504326; hit rate 0.3% among 340,000; P35372+P41143; in the data active means activation above about 18%;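 further: 0% = vehicle-treated cells and 100% = reference agonist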
HTR5A ag ctr: counter-screen for OPRM1-OPRD1 agonists: human HTR5A agonism. P47898. HTR5A agonist assay, luminescence, cell-based. activation, % at 9.3 µM. hit rate 0.61% among 340,000; in the data active means activation mostly above about 9.5%, no sharp cut-off; inactive means mostly below about 7.6%;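 further: 0% = cells with vehicle only and 100% = reference agonist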
Target sequence (P47898 whole entry, looked up): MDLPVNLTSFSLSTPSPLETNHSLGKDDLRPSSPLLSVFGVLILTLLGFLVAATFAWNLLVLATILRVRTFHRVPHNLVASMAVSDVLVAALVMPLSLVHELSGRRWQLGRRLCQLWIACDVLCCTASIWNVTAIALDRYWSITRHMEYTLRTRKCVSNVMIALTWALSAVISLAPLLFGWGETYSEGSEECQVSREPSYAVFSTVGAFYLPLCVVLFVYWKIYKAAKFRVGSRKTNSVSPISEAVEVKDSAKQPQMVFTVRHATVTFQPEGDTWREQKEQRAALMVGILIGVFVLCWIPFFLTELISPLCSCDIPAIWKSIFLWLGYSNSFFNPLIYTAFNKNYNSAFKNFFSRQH
HTR5A inv ag: HTR5A inverse agonism, opioid heterodimer counter-screen; AID 504634; HTR5A cell line, luminescence; hit rate 0.083% among 340,000; inhibition, % at 9.3 µM; P47898; in the data active means inhibition mostly above about 23%, no sharp cut-off; inactive means mostly below about 18%;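 further: 0% = cells with DMSO and 100% = no-cell wells with DMSO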
* = called active by the depositor. Compounds with a hit are over-represented: about 1.1% of the library has one in this group of screens.

SMILES	OPRM1-OPRD1 inv	OPRM1-OPRD1 ag	HTR5A ag ctr	HTR5A inv ag
O=C(COC(=O)/C=C/c1ccco1)Nc1ccccc1	10	-2	-2	7
Cc1cccc(N(C(=O)CNC(=O)c2ccco2)C(C(=O)NC2CCCCC2)c2cccnc2)c1 (centres undefined)	9	-1	0	-14
COc1cc(NC(=O)COc2cccc3c2OC(C)(C)C3)cc(OC)c1OC	1	0	14*	-50
Oc1cccc(C(=S)N2CCC(Cc3ccccc3)CC2)c1	-22	4	5	-15
N#CCC(=O)Nc1ccc(C(=O)OCC(=O)C23CC4CC(CC(C4)C2)C3)cc1	-10	2	1	-19
O=C(CSc1nc2ccccc2c(=O)n1-c1ccccc1F)Nc1ccc2c(c1)CCC2	4	-1	-4	11
CCn1c(C)nc2cc(C(=O)N/N=C/c3ccc(O)c(O)c3O)ccc21	-49	8	13*	-32
COc1ccc(CNC(=O)COC(=O)c2c(NC(C)=O)sc(C)c2C)cc1	0	0	14*	-10
COc1ccccc1-c1cn[nH]c1-c1ccc(OCc2ccccc2)cc1O	-58	11	12*	-38
Cc1ccc(-n2cc(CNCCCn3cccn3)c(-c3cccc(C)c3)n2)cc1	-92	18	8	19
CCN1CCCC1CNS(=O)(=O)c1ccc(Cl)c(C(F)(F)F)c1 (centres undefined)	14	-3	13*	22
COc1ccc(/C(N)=N/OC(=O)c2c(-c3ccccc3Cl)noc2C)cc1OC	-67	12	12*	-29
COc1ccccc1OCCNC(=O)C1CC(=O)N(c2cccc(SC)c2)C1 (centres undefined)	13	-3	0	-6
CC1OC(CC(=O)O)CC2=C1C(=O)c1c(O)cccc1C2=O (centres undefined)	-130	30*	-5	21
CCOCC(=O)Nc1nc2ccc(OCC)cc2s1	16	-3	-2	-1
O=S(=O)(Cc1ccccc1)CS(=O)(=O)Cc1ccccc1	11	-2	-1	3
C=CCNc1nc(N(c2ccccc2)c2ccccc2)nc(-n2ccnc2)n1	-17	4	12*	3
O=C(c1cc(S(=O)(=O)N2CCCCC2)ccc1Cl)N1CCOCC1	-1	0	-2	-10
Cc1ccc(C(=O)NCC(=O)N/N=C/c2cccs2)cc1C	2	0	-4	-25
N#CC1=C2N=C(N)c3c(sc4c3CCCCC4)N2C2=C(C(=O)CCC2)C1c1ccccc1 (centres undefined)	6	-1	1	12
COc1ccc(S(=O)(=O)N(Cc2ccccc2)Cc2nc3ccccc3c(=O)[nH]2)cc1	-12	3	0	-6
COc1ccc(OC)c(N=Nc2c(O)c3ccccc3[nH]c2=O)c1	-11	2	14*	-56
COC(=O)CCC(=O)OC1(C)C(=O)C2=CN(C3CC3)C(c3ccc(OC)cc3)=CC2=C(Br)C1=O (centres undefined)	-53	9	9.4*	-53
CCCc1nc2ccc(NC(C)=O)cc2c(=O)n1Cc1ccc(Cl)cc1	-2	0	10*	-27
O=C1Nc2ccccc2C1(O)Cc1ccncc1 (centres undefined)	9	-2	-2	-2
SMILES	OPRM1-OPRD1 inv	OPRM1-OPRD1 ag	HTR5A ag ctr	HTR5A inv ag
Nc1cc2nsnc2cc1Br	-190	32*	13*	-34
Nc1ccc(-c2c3ccc(=O)cc-3oc3cc(O)ccc23)c(C(=O)O)c1	32*	-6	-5	17
CCOc1ccccc1N1CCN(Cc2cn[nH]c2-c2ccc(F)cc2)CC1	1	0	14*	-14
CCC(=O)Nc1ccc(Cl)c(NC(=O)c2ccc([N+](=O)[O-])cc2)c1	-33	5	12*	-31
COc1cc2ncnc(NCc3cccc(F)c3F)c2cc1OC	-9	2	9.2*	-33
CCCCC[C@H]1CN(Cc2ccccc2)C(=O)[C@@H]1CC(=O)NCc1ccccc1	-56	10	2	-1
CCc1nc2oc3ccc(C)cc3c(=O)c2cc1C(=O)OC	6	-1	-2	6
COc1ccccc1C(c1nnnn1C(C)(C)C)N1CCCc2ccccc21 (centres undefined)	-6	1	13*	-26
COc1ccc(-c2cn[nH]c2-c2ccc(OCc3ccccc3)cc2O)cc1	-60	11	2	-5
O=C(CCl)N(C/C=C/c1ccccc1)c1ccc2c(c1)OCCO2	-174	38*	71*	-180
